Compound activity deposited in PubChem BioAssay by several laboratories.
Compounds with a hit are over-represented: about 1.9% of the library has one in this group of screens.
CaV13 FRET inh: Disruptors of the CACNA1D IQ motif to Ca2+-dependent inactivation inhibitor domain association, primary screening, Förster resonance energy transfer in intact living … | HEK cells, CFP/YFP FRET ICDI-IQ, plate reader, 10 min; percent FRET-ratio fall versus neutral wells | inhibition, % at 12.3 µM | hit rate 0.098% among 340,000;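 active = mean replicate inhibition of at least 30% and at least 1% of replicates passing that level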;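 also: 0% = median of the neutral control wells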
Pemphigus Ab inh: blocks pemphigus antibody binding to human desmoglein-3; DSG3-coupled beads, scFv-anti-DSG3-GFP binding, flow cytometry; stronger effect = lower value; binding (percent of control), % at 10 µM; hit rate 0.48% among 310,000; AID 588358;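 active = binding more than 3 SD below its plate's average and above zero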
ATG4B inhibitor: blocks human ATG4B protease cleavage of LC3 substrate; inhibition, % at 8.33 µM; Q9Y4P1; ATG4B cleavage of LC3-PLA2, NBD-HPC fluorescence, 1 h; hit rate 0.51% among 340,000; in the data active = inhibition above about 40%
Target sequence (Q9Y4P1 whole entry, looked up): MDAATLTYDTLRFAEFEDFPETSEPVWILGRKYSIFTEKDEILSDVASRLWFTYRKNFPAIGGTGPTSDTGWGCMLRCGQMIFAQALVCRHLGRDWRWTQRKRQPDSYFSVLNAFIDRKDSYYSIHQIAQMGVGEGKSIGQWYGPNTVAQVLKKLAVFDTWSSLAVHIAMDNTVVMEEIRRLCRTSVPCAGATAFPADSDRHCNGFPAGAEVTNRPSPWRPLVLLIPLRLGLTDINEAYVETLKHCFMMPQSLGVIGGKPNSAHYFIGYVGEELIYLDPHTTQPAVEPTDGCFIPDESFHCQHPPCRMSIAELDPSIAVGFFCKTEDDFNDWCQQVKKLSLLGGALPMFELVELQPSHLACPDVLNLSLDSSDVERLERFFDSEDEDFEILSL
NSD2 HMT inh: blocks human histone methyltransferase NSD2 | O96028 | NSD2 peptide methylation, AlphaScreen, 120 min | inhibition, % at 12.5 µM | hit rate 0.54% among 310,000 | AID 743445; in the data active = inhibition above about 50%
Vif imaging: blocks HIV Vif function; hit rate 0.35% among 340,000; inhibition, % at 7.49 µM; HEK293T cells, Vif self-association by quenched fluorescence, imaging, 24 h; AID 602346; in the data active = inhibition above about 50%, passing the limit was not always enough
N-glyco inh: N-linked glycosylation inhibition. hit rate 0.23% among 360,000. D54 ERlucT glycosylation luciferase reporter, 24 h; percent of 100 nM tunicamycin response. reporter increase, % at 12.5 µM;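 active = mean luciferase reporter signal, scaled so untreated is 0 and the glycosylation-blocking control 100, at or above a set limit in every replicate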;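 also: luciferase carries N-glycosylation sites so blocking glycosylation raises the light; 0% = median of neutral control wells and 100% = median of 100 nM tunicamycin wells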
AlphaScreen art: AlphaScreen assay artifact in NSD2 counter-screen | shares compounds with NSD2 HMT inh | AlphaScreen artifact counterscreen, preloaded methylated H4 peptide | AC35, µM (top dose mostly 10 µM), without a hit: at the top dose activity change, negative = signal loss | hit rate 9.4% among 1,500 | AID 1053174; call rule not given here
* marks the source's active call; other numbers are inactive results; / = not tested or not shown.

SMILES	CaV13 FRET inh	Pemphigus Ab inh	ATG4B inhibitor	NSD2 HMT inh	Vif imaging	N-glyco inh	AlphaScreen art
O=C(COc1ccc(S(=O)(=O)N2CCCC2)cc1)Nc1ccc(F)cc1	-2	105	0	68*	-6	0	2%
CN1CCCCCC1=Nc1ccc([N+](=O)[O-])cc1	-2	107	-4	57*	-2	-1	-2%
NC1(C(=O)O)CSSC1	-6	98	-5	76*	0	73*	-2%
COc1cc(/C=C2\C(=O)ON=C2c2ccccc2)cc(Cl)c1O	-30	108	-7	64*	0	2	-6%
CCOC(=O)c1sc(N)c(C#N)c1CSc1nc2ccc(OCC)cc2[nH]1	-5	103	-17	-3	-1	1	/
C/C(=N\NC(=O)c1nnn(-c2nonc2N)c1C)c1ccc(-c2ccccc2)cc1	-2	/	-4	99*	6	-1	-1%
COc1ccc2nc(NC(=O)CS(=O)(=O)c3ccc(C)cc3)sc2c1	-7	91	-5	69*	-6	0	-1%
CC(C)C(NC(=O)C1CCC(C(C)(C)C)CC1)C(=O)NCc1cccnc1 (stereo not drawn)	/	79	-5	0	-6	1	/
O=C(/C=C/c1ccco1)Nc1scc(-c2ccccc2)c1C(=O)O	-5	112	22	103*	-2	-15	-7%
Cc1cccn2c(=O)c3cc(C(=O)NCCCn4ccnc4)n(C)c3nc12	-4	/	9	118*	5	4	2%
C=CCNC1=C(Cl)C(=O)N(Cc2ccccc2)C1=O	-3	/	1	-11	-4	-3	/
COCCCNC(=O)C1CCN(S(=O)(=O)c2c(C)noc2/C=C\c2ccc(OC)cc2)CC1	-5	100	-6	-1	-8	0	/
OC(COc1ccc2ccccc2c1Cl)CN1CCOCC1 (stereo not drawn)	-1	99	-2	86*	-6	-1	-3%
O=C(Oc1c(-c2ccccc2)c(=O)n2c3c(cccc13)CC2)c1cccc([N+](=O)[O-])c1	-21	95	28	-5	/	2	/
CC1CCN(S(=O)(=O)c2ccc3c(c2)c(=O)c(C(=O)NCc2ccco2)cn3C)CC1	-3	107	-10	-1	-9	0	/
O=C(O)c1cccc(NC2=C(Cl)C(=O)c3ccccc3C2=O)c1	-19	85	-5	99*	-4	1	-4%
CS/C(N)=N/N=C/c1ccc2c(c1)OCO2	-4	116	-7	1	7	4	/
Nn1cnnc1N/N=C/c1ccc(F)cc1	-4	108	-3	-3	2	1	/
O=C(NC1(O)C(=O)c2ccccc2C1=O)c1ccc(C(F)(F)F)cc1	-19	98	5	108*	3	0	0%
Cc1cccc(/C=N/NC(=O)c2cc(C)nc3ccccc23)n1	-7	/	0	-5	-9	7	/
CCOc1ccc(N(C)c2ccc(/C=C3/SC(=S)NC3=O)cc2)cc1	-7	154	6	24	/	1	/
CCN1CCc2c(OCC(=O)N3CCC(C)CC3)cccc2C1=O	-7	117	2	0	-6	-2	/
COc1ccc(CN2CCN(c3ncnc4scc(-c5ccc(F)cc5)c34)CC2)cc1	-15	92	-3	1	-1	-1	/
COC(=O)Nc1ccc2c(c1)N(C(=O)CCN(C)C)c1ccccc1CC2	-2	93	-1	105*	7	0	-3%
COc1cc(C2Nc3cc(Cl)c(S(N)(=O)=O)cc3S(=O)(=O)N2)cc(OC)c1OC (stereo not drawn)	-3	98	9	5	0	0	/
SMILES	CaV13 FRET inh	Pemphigus Ab inh	ATG4B inhibitor	NSD2 HMT inh	Vif imaging	N-glyco inh	AlphaScreen art
O=C(CCN1C(=O)/C(=C/c2ccccc2)SC1=S)NNC(=O)c1cccnc1	-5	/	-2	-2	3	-2	/
CC(C)C[C@H]1CNC(=S)N1CC1CCCN1C[C@H](Cc1ccccc1)N1C[C@H](Cc2ccccc2)N(CC2CCCCC2)C1=S (stereo partly drawn)	-4	/	/	/	21	-6	/
Cc1ccc(OCC(=O)Nc2cc(S(=O)(=O)N3CCOCC3)ccc2N2CCCC2)cc1	-1	98	-8	0	-4	1	/
O=[N+]([O-])c1ccccc1-c1ccc(C(=S)N2CCCC2)o1	-2	99	1	65*	-2	4	-9%
O=C(Nc1ccc(Br)cc1)c1ccc(-n2cnnn2)cc1	-3	/	-8	105*	-31	-2	-4%
CC1(C)NC(=O)N(CCCOc2ccccc2Br)C1=O	-6	104	5	70*	-10	3	-2%
O=[N+]([O-])c1cccc(NC(=S)N2CCOCC2)c1	-4	104	-7	85*	-2	1	-2%
CCn1cnc2c1c(=O)n(CC(=O)O)c(=O)n2Cc1ccccc1	-4	/	-18	113*	-9	0	-1%
CCCOc1ccc(NCC(=O)Nc2ccc(C)cc2C)cc1	-5	/	2	/	2	1	/
O=C(O)c1cc(N2C(=O)C=CC2=O)cc(N2C(=O)C=CC2=O)c1	-9	102	0	88*	-2	1	-8%
COc1ccc(CCN2CC(C(=O)N(C)Cc3ccccc3OC)CCC2=O)cc1 (stereo not drawn)	-5	122	1	-4	-24	0	/
O=C(Nc1nccs1)c1ccc2nccnc2c1	-6	/	-5	125*	-7	1	-2%
COc1ccc(-c2cc(=O)[nH][nH]2)cc1OC	-9	99	0	6	4	2	/
CCOc1ccc2c(C)c(C)c(=O)oc2c1OCC	-9	101	-1	-1	4	2	/
COc1ccc(C(=O)c2sc(Nc3ccccc3)nc2N)cc1	-6	92	-7	-2	-1	25	/
Cc1cccc2c1cnn2C(=O)Nc1ccc(Br)cc1F	-18	97	7	1	-16	0	/
Cc1ccc(C(=O)NCCn2c(N)c(C#N)c3nc4ccccc4nc32)cc1	-5	129	-3	55*	4	5	0%
CCOC(=O)c1c(C)[nH]c(C)c1C(=O)COC(=O)[C@@H]1CCCN1S(=O)(=O)c1ccc(Cl)cc1	-9	103	-7	76*	/	3	-5%
CCCCN1C(=O)C(=Nc2cccc3cnccc23)c2ccccc21	4	97	8	74*	0	4	-1%
CCN(C(=O)C1CCN(c2nc(-c3ccc(OC)cc3)no2)CC1)c1ccc(OC)cc1	1	105	-12	/	/	-4	/
Cc1cccc(C)c1NC(=O)C1c2ccccc2OCC(=O)N1CC(F)(F)F (stereo not drawn)	-6	/	/	/	/	/	/
O=C(NCCCn1ccnc1)c1nn2c(C(F)(F)F)cc(-c3ccccc3)nc2c1Cl	-6	107	1	0	-15	3	/
CCN(CC)CCCN=Cc1c(-c2ccccc2)[nH]n(-c2nc3ccccc3s2)c1=O	-6	102	-13	75*	1	5	-5%
CC1=NOC(=O)/C1=C\c1ccc(-c2ccccc2Br)o1	-2	87	16	69*	-9	10	-12%
